Assay results from the supplement of paper PMC8728848.
This excerpt belongs to a sample that is enriched for the strongest signals.

Experiments:
Test in all cases: glycan array binding signal (z-score within array); higher = stronger binding
Details in all cases: glycan notation: IUPAC condensed, linker removed
[1] = target: GlcNAc(b1-4)GlcNAc(b1-4)GlcNAc
In short: (§1)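 Glycan array data came from 3228 arrays in the Consortium for Functional Glycomics database, and only arrays with an available protein sequence were kept. Glycan names were put into IUPAC-condensed notation, and columns mapping to the same glycan were averaged. The binding signal is a within-array Z-score, averaged across arrays of one protein sequence run at different concentrations or buffers and across linkers. A negative Z-score can be read as non-binding.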

[2] = target: Man(a1-3)[Man(a1-6)]Man(a1-6)[Man(a1-2)Man(a1-3)]Man(b1-4)GlcNAc(b1-4)GlcNAc
In short: as §1

[3] = target: Man(a1-3)[Man(a1-6)]Man(a1-6)[Man(a1-3)]Man
In short: as §1

[4] = target: Man(a1-3)[Man(a1-6)]Man(a1-6)[Man(a1-3)]Man(b1-4)GlcNAc(b1-4)GlcNAc
In short: as §1

[5] = target: Man(a1-3)[Man(a1-6)]Man(b1-4)GlcNAc(b1-4)[Fuc(a1-6)]GlcNAc
In short: as §1

[6] = target: Neu5Ac(a2-3)Gal(b1-3)GlcNAc(b1-2)Man(a1-3)[Neu5Ac(a2-3)Gal(b1-3)GlcNAc(b1-2)Man(a1-6)]Man(b1-4)GlcNAc(b1-4)GlcNAc
In short: as §1

[7] = target: Neu5Ac(a2-3)Gal(b1-3)GlcNAc(b1-3)Gal(b1-3)GlcNAc
In short: as §1

[8] = target: Neu5Ac(a2-3)Gal(b1-3)GlcNAc(b1-6)GalNAc
In short: as §1

Neu5Ac(a2-6)Gal = target: Neu5Ac(a2-6)Gal
In short: as §1

Neu5Ac(a2-6)Gal(b1-4)Glc = target: Neu5Ac(a2-6)Gal(b1-4)Glc
In short: as §1

[9] = target: Neu5Ac(a2-6)Gal(b1-4)GlcNAc
In short: as §1

[10] = target: Neu5Ac(a2-6)Gal(b1-4)GlcNAc(b1-2)Man(a1-6)[Gal(b1-4)GlcNAc(b1-2)Man(a1-3)]Man(b1-4)GlcNAc(b1-4)GlcNAc
In short: as §1

[11] = target: Neu5Ac(a2-6)Gal(b1-4)GlcNAc(b1-3)Gal(b1-4)GlcNAc(b1-3)Gal(b1-4)GlcNAc
In short: as §1

[12] = target: Neu5Ac(a2-6)Gal(b1-4)GlcNAc(b1-6)[Gal(b1-3)]GalNAc
In short: as §1

Neu5Ac(a2-8)Neu5Ac = target: Neu5Ac(a2-8)Neu5Ac
In short: as §1

[13] = target: Neu5Ac(a2-8)Neu5Ac(a2-3)Gal(b1-4)GlcNAc
In short: as §1

[14] = target: Neu5Ac(a2-8)Neu5Ac(a2-8)Neu5Ac(a2-8)Neu5Ac(a2-3)[GalNAc(b1-4)]Gal(b1-4)Glc
In short: as §1

[15] = target: Neu5Gc(a2-3)Gal(b1-4)GlcNAc(b1-3)Gal(b1-4)GlcNAc(b1-2)Man(a1-3)[Neu5Gc(a2-3)Gal(b1-4)GlcNAc(b1-3)Gal(b1-4)GlcNAc(b1-2)Man(a1-6)]Man(b1-4)GlcNAc(b1-4)GlcNAc
In short: as §1

[16] = target: Neu5Gc(a2-8)Neu5Gc(a2-3)Gal(b1-4)GlcNAc
In short: as §1

B1: BDCA-2 (Homo sapiens), Q8WTT0 (protein)
chain: MVPEEEPQDREKGLWWFQLKVWSMAVVSILLLSVCFTVSSVVPHNFMYSKTVKRLSKLREYQQYHPSLTCVMEGKDIEDWSCCPTPWTSFQSSCYFISTGMQSWTKSQKNCSVMGADLVVINTREEQDFIIQNLKRNSSYFLGLSDPGGRRHWQWVDQTPYNENVTFWHSGEPNNLDERCAIINFRSSEEWGWNDIHCHVPQKSICKMKKIYI
glycan array binding signal (z-score) [1]: -0.228 | glycan array binding signal (z-score) [2]: -0.087 | glycan array binding signal (z-score) [3]: -0.163 | glycan array binding signal (z-score) [4]: -0.184 | glycan array binding signal (z-score) [5]: -0.173 | glycan array binding signal (z-score) [6]: -0.169 | glycan array binding signal (z-score) [7]: -0.196 | glycan array binding signal (z-score) [8]: -0.169 | glycan array binding signal (z-score) (Neu5Ac(a2-6)Gal): -0.173 | glycan array binding signal (z-score) (Neu5Ac(a2-6)Gal(b1-4)Glc): -0.252 | glycan array binding signal (z-score) [9]: -0.282 | glycan array binding signal (z-score) [10]: 11.8 | glycan array binding signal (z-score) [11]: -0.186 | glycan array binding signal (z-score) [12]: -0.164 | glycan array binding signal (z-score) (Neu5Ac(a2-8)Neu5Ac): -0.243 | glycan array binding signal (z-score) [13]: -0.192 | glycan array binding signal (z-score) [14]: -0.318 | glycan array binding signal (z-score) [15]: -0.153 | glycan array binding signal (z-score) [16]: -0.189
